From PubChem BioAssay AID1159580 (chemical genetic matrix, 2015)
Screen size: about 5,500 compounds; about 2,000 (36%) were called active. Another 18% or so got no clear call; they are omitted. Cut-off read from the data, not from the text of the source: active = normalized growth mostly below about 0.91 (no sharp cut-off); inconclusive = no clear call, values can overlap the other calls; inactive = mostly above about 0.92. The list shows a part of the results.

Test: chemical genetic growth profiling, strain panel (AID 1159580);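 note: tested at 20 µM; growth read once vehicle control cultures reached saturation at 30 °C; 1 = growth at the plate median or of vehicle wells; lower values mean less growth of the strain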
Conditions: growth OD
[1] = S. cerevisiae deletion strains, locus YAL013W, strain DEP1, hits give low values
[2] = S. cerevisiae deletion strains, locus YAL040C, strain CLN3, hits give low values
[3] = S. cerevisiae deletion strains, locus YCL061C, strain MRC1 (second series), hits give low values
[4] = S. cerevisiae deletion strains, locus YDR150W, strain NUM1, hits give low values
[5] = S. cerevisiae deletion strains, locus YDR363W, strain ESC2, hits give low values
[6] = S. cerevisiae deletion strains, locus YER002W, strain NOP16, hits give low values
[7] = S. cerevisiae deletion strains, locus YGR078C, strain PAC10, hits give low values
[8] = S. cerevisiae deletion strains, locus YJR075W, strain HOC1, hits give low values
[9] = S. cerevisiae deletion strains, locus YMR263W, strain SAP30, hits give low values
[10] = S. cerevisiae deletion strains, locus YMR307W, strain GAS1, hits give low values
[11] = S. cerevisiae deletion strains, locus YNL153C, strain GIM3, hits give low values
[12] = S. cerevisiae deletion strains, locus YNL175C, strain NOP13, hits give low values
[13] = S. cerevisiae deletion strains, locus YNL197C, strain WHI3, hits give low values
[14] = S. cerevisiae deletion strains, locus YNL224C, strain SQS1, hits give low values
[15] = S. cerevisiae deletion strains, locus YNL322C, strain KRE1, hits give low values
[16] = S. cerevisiae deletion strains, locus YOR083W, strain WHI5 (second series), hits give low values
[17] = S. cerevisiae deletion strains, locus YPL241C, strain CIN2, hits give low values
[18] = S. cerevisiae deletion strains, locus YPL055C, strain LGE1, hits give low values
[19] = S. cerevisiae deletion strains, locus YNL128W, strain TEP1, hits give low values
[20] = S. cerevisiae deletion strains, locus YBR229C, strain ROT2, hits give low values
[21] = S. cerevisiae deletion strains, locus YDL101C, strain DUN1, hits give low values
[22] = S. cerevisiae deletion strains, locus YDL134C, strain PPH21, hits give low values
[23] = S. cerevisiae deletion strains, locus YHR030C, strain SLT2, hits give low values
[24] = S. cerevisiae deletion strains, locus YJR043C, strain POL32, hits give low values
[25] = S. cerevisiae deletion strains, locus YLR039C, strain RIC1, hits give low values
[26] = S. cerevisiae deletion strains, locus YLR262C, strain YPT6, hits give low values
[27] = S. cerevisiae deletion strains, locus YOL006C, strain TOP1, hits give low values

Measured: normalized growth

N#CC(=C(\N)Sc1ccccc1N)/C(C#N)=C(/N)Sc1ccccc1N
active: [16] 0.763
inactive: [1] 0.988 | [2] 0.974 | [3] 1.01 | [4] 1.01 | [5] 1 | [6] 1 | [7] 0.99 | [8] 0.97 | [9] 1 | [10] 0.995 | [11] 0.923 | [12] 0.981 | [13] 0.971 | [14] 0.973 | [15] 0.988 | [17] 1.01

Cc1nc(N=Nc2cc(S(=O)(=O)O)c3cc([N+](=O)[O-])cc(S(=O)(=O)O)c3c2)c(COP(=O)(O)O)c(C=O)c1O
inactive: [1] 0.999 | [2] 1.02 | [3] 1 | [4] 0.995 | [5] 1.01 | [6] 1.02 | [7] 1 | [8] 1 | [12] 0.997 | [13] 1 | [14] 1.01 | [16] 1.01 | [18] 1.02

NC(N)=NC(N)=Nc1cccc(Cl)c1
inactive: [1] 1.01 | [2] 1 | [3] 1.01 | [5] 0.999 | [6] 0.993 | [8] 1 | [9] 0.999 | [19] 1.03 | [11] 1 | [12] 1.01 | [13] 1.04 | [14] 1.01 | [15] 0.995 | [16] 1.05 | [18] 1

NC(N)=NC(N)=Nc1cc(Cl)cc(Cl)c1
inactive: [1] 1 | [20] 1.01 | [21] 1 | [22] 1.01 | [4] 0.919 | S. cerevisiae deletion strains, locus YEL061C, strain CIN8, hits give low values 1.02 | [7] 1 | [23] 0.98 | S. cerevisiae deletion strains, locus YHR087W, strain rtc3, hits give low values 1.01 | S. cerevisiae deletion strains, locus YJL187C, strain SWE1, hits give low values 1.01 | [24] 0.999 | [8] 0.972 | [25] 0.975 | S. cerevisiae deletion strains, locus YLR058C, strain SHM2 (second series), hits give low values 0.999 | S. cerevisiae deletion strains, locus YLR085C, strain ARP6, hits give low values 1.03 | [26] 1 | S. cerevisiae deletion strains, locus YML094W, strain GIM5, hits give low values 1.03 | S. cerevisiae deletion strains, locus YMR219W, strain ESC1, hits give low values 0.99 | [9] 0.987 | [10] 0.889 | [11] 0.983 | S. cerevisiae deletion strains, locus YNL298W, strain CLA4 (second series), hits give low values 1.03 | [15] 0.999 | S. cerevisiae deletion strains, locus YNR030W, strain Alg12, hits give low values 1.02 | [27] 1.06 | [18] 0.884 | [17] 1.01 | S. cerevisiae deletion strains, locus YPR135W, strain CTF4, hits give low values 1.15

NC(N)=Nc1ccc(Cl)cc1
inactive: [1] 1.01 | S. cerevisiae deletion strains, locus YBR021W, strain FUR4, hits give low values 1.01 | [20] 1.01 | S. cerevisiae deletion strains, locus YCL029C, strain bik1, hits give low values 1 | S. cerevisiae deletion strains, locus YDL035C, strain GPR1, hits give low values 1.02 | S. cerevisiae deletion strains, locus YDL074C, strain BRE1, hits give low values 1.04 | [21] 1.03 | [22] 1.02 | S. cerevisiae deletion strains, locus YDL185W, strain tfp1, hits give low values 1.01 | S. cerevisiae deletion strains, locus YDL192W, strain arf1, hits give low values 1.01 | S. cerevisiae deletion strains, locus YDR101C, strain arx1, hits give low values 0.99 | [4] 1.02 | S. cerevisiae deletion strains, locus YDR162C, strain NBP2, hits give low values 1.02 | S. cerevisiae deletion strains, locus YDR318W, strain mcm21, hits give low values 0.997 | S. cerevisiae deletion strains, locus YDR388W, hits give low values 0.997 | S. cerevisiae deletion strains, locus YDR502C, strain sam2, hits give low values 1 | S. cerevisiae deletion strains, locus YER110C, hits give low values 0.996 | S. cerevisiae deletion strains, locus YER155C, strain BEM2, hits give low values 1.01 | S. cerevisiae deletion strains, locus YER167W, strain BCK2, hits give low values 1.03 | S. cerevisiae deletion strains, locus YGL078C, strain dbp3, hits give low values 0.996 | S. cerevisiae deletion strains, locus YGL086W, strain mad1, hits give low values 1 | S. cerevisiae deletion strains, locus YGL248W, strain PDE1, hits give low values 1.01 | [7] 1.02 | S. cerevisiae deletion strains, locus YGR135W, strain pre9, hits give low values 0.998 | S. cerevisiae deletion strains, locus YGR229C, strain SMI1, hits give low values 1.03 | S. cerevisiae deletion strains, locus YGR252W, strain gcn5, hits give low values 0.972 | [23] 1 | S. cerevisiae deletion strains, locus YHR079C, strain IRE1 (second series), hits give low values 1 | S. cerevisiae deletion strains, locus YHR094C, strain hxt1, hits give low values 0.988 | S. cerevisiae deletion strains, locus YHR129C, strain ARP1, hits give low values 1.01 | S. cerevisiae deletion strains, locus YHR200W, strain rpn10, hits give low values 0.999 | S. cerevisiae deletion strains, locus YIL066C, strain RNR3, hits give low values 1.02 | S. cerevisiae deletion strains, locus YIL073C, strain SPO22, hits give low values 1.09 | S. cerevisiae deletion strains, locus YIL125W, strain kgd1, hits give low values 1 | S. cerevisiae deletion strains, locus YIR030C, strain dcg1, hits give low values 0.992 | S. cerevisiae deletion strains, locus YJL095W, strain BCK1, hits give low values 1.02 | S. cerevisiae deletion strains, locus YJL134W, strain LCB3, hits give low values 1.01 | S. cerevisiae deletion strains, locus YJL168C, strain set2, hits give low values 1 | S. cerevisiae deletion strains, locus YJL187C, strain SWE1 (second series), hits give low values 1.01 | [8] 1.01 | S. cerevisiae deletion strains, locus YKL009W, strain mrt4, hits give low values 0.987 | S. cerevisiae deletion strains, locus YKL068W, hits give low values 0.988 | S. cerevisiae deletion strains, locus YKL085W, strain MDH1 (second series), hits give low values 1.01 | S. cerevisiae deletion strains, locus YKL085W, strain MDH1, hits give low values 1.01 | S. cerevisiae deletion strains, locus YKL190W, strain CNB1, hits give low values 1.02 | S. cerevisiae deletion strains, locus YKR001C, strain vps1, hits give low values 0.999 | [25] 1.1 | S. cerevisiae deletion strains, locus YLR058C, strain SHM2, hits give low values 1.01 | S. cerevisiae deletion strains, locus YLR102C, strain apc9, hits give low values 0.998 | [26] 1.07 | S. cerevisiae deletion strains, locus YLR268W, strain sec22, hits give low values 0.996 | S. cerevisiae deletion strains, locus YLR330W, strain CHS5, hits give low values 1.02 | S. cerevisiae deletion strains, locus YLR342W, strain FKS1 (second series), hits give low values 1.05 | S. cerevisiae deletion strains, locus YLR371W, strain rom2, hits give low values 0.996 | S. cerevisiae deletion strains, locus YLR418C, strain cdc73, hits give low values 1 | S. cerevisiae deletion strains, locus YML016C, strain PPZ1, hits give low values 1.02 | S. cerevisiae deletion strains, locus YML032C, strain rad52, hits give low values 0.961 | S. cerevisiae deletion strains, locus YML124C, strain tub3, hits give low values 0.99 | S. cerevisiae deletion strains, locus YMR078C, strain ctf18, hits give low values 0.995 | S. cerevisiae deletion strains, locus YMR223W, strain ubp8, hits give low values 0.998 | [9] 1.02 | [10] 1.01 | S. cerevisiae deletion strains, locus YNL067W, strain RPL9B, hits give low values 1.01 | [19] 1.05 | [11] 1.02 | S. cerevisiae deletion strains, locus YNL233W, strain BNI4, hits give low values 1.01 | S. cerevisiae deletion strains, locus YNL250W, strain rad50, hits give low values 0.984 | S. cerevisiae deletion strains, locus YNL271C, strain bni1, hits give low values 1 | S. cerevisiae deletion strains, locus YNL298W, strain CLA4, hits give low values 0.997 | S. cerevisiae deletion strains, locus YNL307C, strain MCK1, hits give low values 1 | [15] 1.01 | S. cerevisiae deletion strains, locus YNR052C, strain pop2, hits give low values 0.993 | [27] 1.18 | S. cerevisiae deletion strains, locus YOL012C, strain htz1 1.11 | S. cerevisiae deletion strains, locus YOL147C, strain pex11, hits give low values 0.995 | S. cerevisiae deletion strains, locus YOR061W, strain CKA2, hits give low values 1.02 | S. cerevisiae deletion strains, locus YOR136W, strain idh2, hits give low values 0.997 | S. cerevisiae deletion strains, locus YOR144C, strain elg1, hits give low values 0.984 | S. cerevisiae deletion strains, locus YOR184W, strain ser1, hits give low values 1.02 | S. cerevisiae deletion strains, locus YOR316C, strain cot1, hits give low values 1 | [18] 1.05 | S. cerevisiae deletion strains, locus YPR119W, strain clb2, hits give low values 0.988 | S. cerevisiae deletion strains, locus YPR141C, strain kar3, hits give low values 0.997 | S. cerevisiae deletion strains, locus YPR163C, strain tif3, hits give low values 0.997 | S. cerevisiae deletion strains, locus YPR167C, strain met16, hits give low values 0.997 | S. cerevisiae deletion strains, strain wtn01, hits give low values 0.999 | S. cerevisiae strains, strain wild type, hits give low values 1.01
active: [24] 1.17 [resistant] | S. cerevisiae deletion strains, locus YOR069W, strain VPS5, hits give low values 1.11 [resistant]
